Experimental data taken from PubChem BioAssay (EPA / NIEHS).
The source made the active and inactive calls. Rule for the calls: active = hit-call score of the fitted dose curve at least 0.9, where 1 is the maximum; inactive = score below 0.9.

assay: ATG_Oct_MLP_CIS: Attagene CIS-FACTORIAL HepG2 Assay for human Octamer-Binding Transcription Factor (Oct) (AID 2282993); settings: HepG2 Attagene cis-factorial Oct reporter, mRNA; actives raise or lower the signal
Procedure: ATG_CIS is a cell-based, multiplexed-readout assay that uses HepG2, a human liver cell line, with measurements taken at 24 hours after chemical dosing in a 24-well plate.ATG_Oct_MLP_CIS is one of 52 assay component(s) measured or calculated from the ATG_CIS assay. It is designed to make measurements of mRNA induction, a form of inducible reporter, as detected with fluorescence intensity signals by Reverse transcription polymerase chain reaction (RT-PCR) and Capillary electrophoresis technology.Data from the assay component ATG_Oct_MLP_CIS was analyzed into 1 assay endpoint. This assay endpoint, ATG_Oct_MLP_CIS, was analyzed with bidirectional fitting relative to DMSO as the negative control and baseline of activity. Using a type of inducible reporter, measures of mRNA for gain or loss-of-signal activity can be used to understand the reporter gene at the transcription factor-level as they relate to the gene POU2F1. Furthermore, this assay endpoint can be referred to as a primary readout, because this assay has produced multiple assay endpoints where this one serves a reporter gene function. To generalize the intended target to other relatable targets, this assay endpoint is annotated to the dna binding intended target family, where the subfamily is POU domain protein.
Human liver HepG2 cells are transiently transfected with multiple reporter transcription units (MRTUs) in 6-well plates using FuGene 6 reagent (Roche; 3 ml FuGene/1 mg DNA). The MRTU constructs are regulated by a cis-regulating element (promoter). […] A major difference between the CIS and TRANS system is that in CIS activities of endogenous TFs are measured, whereas the TRANS assay evaluates changes in activities of exogenous, chimeric NR-Gal4 proteins. […] At the end of 24 hour incubation, total RNA was isolated using TriZol reagent (Invitrogen). The isolated RNA is then reverse-transcribed using oligo(dT) primer and Mo-MLV reverse transcriptase (Invitrogen) with DNAse I (Ambion) treatment for 30 min. The one-tenth of the produced cDNA was amplified by PCR using Taq DNA polymerase (Invitrogen) and two reporter sequence-specific primers. The PCR products were fluorescently labeled by primer extension with 6-arboxyfluorescein (6-FAM) 5'-labeled reporter sequence-specific primer (2 min at 95 C, 20 s at 68 C and 10 min at 72 C) and these products were digested with 5U of HpaI (New England Biolabs) for 2h at 37 C. The fragments were purified using Qiaquick PCR columns (Qiagen), analyzed on an ABI 3130xL genetic analyzer (Applied Biosystems) with peak positions identified by using a set of X-rhodamine (ROX)-labeled MapMarker1000 molecular weight standards (BioVentures). The raw capillary electrophoresis data was processed using Attagraph software (Attagene).

outcome, inactive:
CCCCCOC(=O)CCC, CC(C)(C)c1cc(CCC(=O)NN)cc(C(C)(C)C)c1O, CC(C)C(C)(C)C(C)(C)C(C)(C)S, CCCCNC(=O)NS(=O)(=O)c1ccc(C)cc1, CC(C)(C)c1n[nH]c(=S)n(N)c1=O, CCCCCCCCCCCCCCCCCC(=O)OCC(CC)CCCC (stereo not given), CC(=O)OCCC(C)CC(C)(C)C (stereo not given), CC(=O)C=CC1=C(C)CCCC1(C)C, Sc1nc(S)nc(S)n1, CN(C)C(=N)N=C(N)N, O=C(O)Cc1cccc2ccccc12, O=CCCc1ccccc1, CC(C)=CCO, O=S(=O)(O)c1cccc2c(S(=O)(=O)O)cccc12, C=C[C@@H](C)CCC=C(C)C, Nc1ccc(F)c([N+](=O)[O-])c1, CC1(C)[C@@H]2CC[C@@]1(C)[C@H](O)C2, O=C(O)c1ccc(C(=O)O)cc1, O=Cc1ccc(F)cc1, C=COCCOCCOCCOC=C, CC(C)CCCCCCCOC(=O)c1ccc(C(=O)OCCCCCCCC(C)C)c(C(=O)OCCCCCCCC(C)C)c1, C[C@H]1C[C@H]2[C@@H]3CCC4=CC(=O)C=C[C@]4(C)[C@@]3(F)[C@@H](O)C[C@]2(C)[C@@]1(O)C(=O)COP(=O)(O)O, CC(C)(C#N)c1cc(Cn2cncn2)cc(C(C)(C)C#N)c1, O=[N+]([O-])c1ccc(Nc2ccc(Nc3ccccc3)c(S(=O)(=O)O)c2)c([N+](=O)[O-])c1, CCCC[n+]1ccccc1, OCCOCCOCCOCCO, CO[Si](CCCn1c(=O)n(CCC[Si](OC)(OC)OC)c(=O)n(CCC[Si](OC)(OC)OC)c1=O)(OC)OC, CCCCCC(CO)CCC (stereo not given), CCOC(=O)c1ccccc1OC, NCCCCCCN, CC(C)C1CCC(O)CC1 (stereo not given), CC(C)(N)CO, O=C[C@H](O)[C@H](O)[C@H](O)CO, CCCCc1ccc(N)cc1, O=C(O)CCSCCC(=O)O, CCCCCCCCCCCCSC, C=C(C)C(=O)OCc1ccccc1, C=C(C)C(=O)NCCCN(C)C, CC(=O)Nc1ccccc1O, CCCCNC(=O)NS(=O)(=O)c1ccc(N)cc1
